Experimental data: PubChem BioAssay
Where “and” joins values, the source holds several entries; their conditions need not be identical. Equal entries are not always repeated. Results filed as inconclusive are left out. Calls of active or inactive are those of the source.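 The calls were made as follows, unless noted: active = normalized viability below 100% at a tested concentration; inactive = the rest.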

Legend:
[1] = viability loss in pontine glioma line – cell-based, SU-DIPG-XVII, MIPE5.0, CellTiter-Glo, qHTS, dose response (AID 1347060; cut-off not given, nearly all actives have AC50 up to about 26 µM;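 as to AC50: cells exposed to compound for 48 hours before viability readout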); details: CellTiter-Glo ATP luminescence
[2] = viability loss in pontine glioma line – cell-based, SU-DIPG-XIII, MIPE4.0, CellTiter-Glo, qHTS, dose response (AID 1347061; cut-off not given, nearly all actives have AC50 up to about 37 µM;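 also: cells exposed to compound for 48 hours before readout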); details: CellTiter-Glo ATP luminescence
[3] = viability loss in pontine glioma line – cell-based, JHH-DIPG-1, MIPE4.0, CellTiter-Glo, qHTS, dose response (AID 1347062; cut-off not given, nearly all actives have AC50 up to about 27 µM;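 as to AC50: cells exposed to compound for two days before readout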); details: JHH-DIPG-1 viability, CellTiter-Glo ATP luminescence
[4] = viability loss in pontine glioma line – cell-based, SU-DIPG-IV, MIPE4.0, CellTiter-Glo, qHTS, dose response (AID 1347063; cut-off not given, nearly all actives have AC50 up to about 30 µM;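 also: compound exposure lasted 48 hours before the viability readout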); details: CellTiter-Glo ATP luminescence
[5] = viability loss in pontine glioma line – cell-based, SU-DIPG-XIII, MIPE5.0, CellTiter-Glo, qHTS, dose response (AID 1347064; cut-off not given, nearly all actives have AC50 up to about 23 µM;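 as to AC50: cells exposed to compound for 48 hours before the viability read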); details: CellTiter-Glo ATP luminescence
[6] = viability loss in pontine glioma line – cell-based, SU-DIPG-XXV, MIPE5.0, CellTiter-Glo, qHTS, dose response (AID 1347065; cut-off not given, nearly all actives have AC50 up to about 26 µM;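 also: cells exposed to compound for 48 hours before ATP readout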); details: CellTiter-Glo ATP luminescence
[7] = JHH-DIPG-1 glioma cell viability, MIPE5.0 library, CellTiter-Glo luminescence, qHTS (AID 1347067; cut-off not given, nearly all actives have AC50 up to about 26 µM;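 also: cells exposed to compound for 48 hours before readout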); details: JHH-DIPG-1 glioma viability, CellTiter-Glo ATP luminescence
[8] = growth inhibition of DIPG cells – cell-based, MIPE5.0 library, qHTS (AID 1347068; cut-off not given, nearly all actives have IC50 up to about 30 µM;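 as to IC50: cells exposed to compound for 48 hours before viability readout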); details: SU-DIPG-XXV viability
[9] = viability loss with induced miR-34 in A549 – imaging, A549 dox-inducible miR-34, nuclei and caspase counts, primary screen (AID 1347080;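 active = compounds whose cell count with miR-34 switched on is under 0.7 times the count with it off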); details: A549 miR-34 inducible, Hoechst nuclei count, 48 h
[10] = MELAS cybrid and Rieske KO viability enhancers – cell-based, MELAS cybrids, Rieske KO mouse fibroblasts, CellTiter-Glo, primary screen (AID 1508586;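 active = mean z-score across replicates of 1.96 or higher in either the MELAS or the Rieske mutant cell line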;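 also: z relative to plate mean and SD of compound and empty wells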); details: low glucose
[11] = growth inhibition of DIPG cells – cell-based, MIPE4.0 library, CellTiter-Glo luminescence, qHTS (AID 1347066; cut-off not given, nearly all actives have AC50 up to about 30 µM;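 also: cells exposed to compound for 48 hours before readout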); details: SU-DIPG-VI viability, CellTiter-Glo ATP luminescence
[12] = compounds altering HSF1 focus formation in cells – imaging, Selleck Cancer Library (AID 1347162; in the data active = plate-normalised HSF1 focus index below about 0.46); details: human cells, HSF1 nuclear foci imaging, at 10 µM; SSMD: measured here: HSF1 foci SSMD mean; cell count: measured here: cell number; plate-normalised HSF1 focus index: stronger effect = lower value
[13] = drug combination growth inhibition, ovarian cancer – cell-based, oncology-focused library, rucaparib conditional, profiling panel (AID 1508598); details: patient-derived ovarian cancer cells, CellTiter-Glo viability, 144 h, stronger effect = lower value
[14] = stronger effect = lower value, cell number ratio, induced over uninduced
[15] = measured here: relative caspase fold change +Dox/-Dox
[16] = measured here: total cells with miR-34 induction, stronger effect = lower value
[17] = measured here: total cells without miR-34 induction
[18] = MELAS cybrid survival, CellTiter-Glo 48 h, stronger effect = higher value
[19] = Rieske KO mouse fibroblast survival, CellTiter-Glo 72 h
[20] = at 0.000305 µM, OCI-C5x cells, with rucaparib 10 µM, 100% = cells with rucaparib alone
[21] = at 0.000305 µM, OCI-C5x cells, without rucaparib
[22] = at 0.000305 µM, OCI-P5x cells, with rucaparib 20 µM, 100% = cells with rucaparib alone
[23] = at 0.000305 µM, OCI-P5x cells, without rucaparib
[24] = at 0.00122 µM, OCI-C5x cells, with rucaparib 10 µM, 100% = cells with rucaparib alone
[25] = at 0.00122 µM, OCI-C5x cells, without rucaparib
[26] = at 0.00122 µM, OCI-P5x cells, with rucaparib 20 µM, 100% = cells with rucaparib alone
[27] = at 0.00122 µM, OCI-P5x cells, without rucaparib
[28] = at 0.00488 µM, OCI-C5x cells, with rucaparib 10 µM, 100% = cells with rucaparib alone
[29] = at 0.00488 µM, OCI-C5x cells, without rucaparib
[30] = at 0.00488 µM, OCI-P5x cells, with rucaparib 20 µM, 100% = cells with rucaparib alone
[31] = at 0.00488 µM, OCI-P5x cells, without rucaparib
[32] = at 0.0195 µM, OCI-C5x cells, with rucaparib 10 µM, 100% = cells with rucaparib alone
[33] = at 0.0195 µM, OCI-C5x cells, without rucaparib
[34] = at 0.0195 µM, OCI-P5x cells, with rucaparib 20 µM, 100% = cells with rucaparib alone
[35] = at 0.0195 µM, OCI-P5x cells, without rucaparib
[36] = at 0.0781 µM, OCI-C5x cells, with rucaparib 10 µM, 100% = cells with rucaparib alone
[37] = at 0.0781 µM, OCI-C5x cells, without rucaparib
[38] = at 0.0781 µM, OCI-P5x cells, with rucaparib 20 µM, 100% = cells with rucaparib alone
[39] = at 0.0781 µM, OCI-P5x cells, without rucaparib
[40] = at 0.313 µM, OCI-C5x cells, with rucaparib 10 µM, 100% = cells with rucaparib alone
[41] = at 0.313 µM, OCI-C5x cells, without rucaparib
[42] = at 0.313 µM, OCI-P5x cells, with rucaparib 20 µM, 100% = cells with rucaparib alone
[43] = at 0.313 µM, OCI-P5x cells, without rucaparib
[44] = at 1.25 µM, OCI-C5x cells, with rucaparib 10 µM, 100% = cells with rucaparib alone
[45] = at 1.25 µM, OCI-C5x cells, without rucaparib
[46] = at 1.25 µM, OCI-P5x cells, with rucaparib 20 µM, 100% = cells with rucaparib alone
[47] = at 1.25 µM, OCI-P5x cells, without rucaparib
[48] = at 5 µM, OCI-C5x cells, with rucaparib 10 µM, 100% = cells with rucaparib alone
[49] = at 5 µM, OCI-C5x cells, without rucaparib
[50] = at 5 µM, OCI-P5x cells, with rucaparib 20 µM, 100% = cells with rucaparib alone
[51] = at 5 µM, OCI-P5x cells, without rucaparib

CNC(=O)c1ccccc1Nc1nc(Nc2ccc(N3CCOCC3)cc2OC)ncc1Cl
AC50 [1]: 590 nM (active) | AC50 [2]: 5900 nM (active) | AC50 [3]: 1480 nM (active) | AC50 [4]: 2960 nM (active) | AC50 [5]: 235 nM (active) | AC50 [6]: 186 nM (active) | AC50 [7]: 661 nM (active) | IC50 [8]: 1050 nM (active) | fold change [9, 14]: 0.899 (inactive) | fold change [9, 15]: 0.999 | cell count [9, 16]: 1560 | cell count [9, 17]: 1730 | z-score [10, 18]: 0.492 (inactive) | z-score [10, 19]: -1.89

CC(C)c1noc(N2CCC(COc3ccc(-c4ccc(S(C)(=O)=O)cc4)nc3)CC2)n1
outcome [1]: inactive | outcome [2]: inactive | outcome [3]: inactive | outcome [4]: inactive | outcome [5]: inactive | outcome [11]: inactive | outcome [7]: inactive | outcome [8]: inactive | fold change [9, 14]: 0.733 (inactive) | fold change [9, 15]: 1.55 | cell count [9, 16]: 5110 | cell count [9, 17]: 6980 | z-score [10, 18]: -0.22 (inactive) | z-score [10, 19]: 0.941

Cc1ccc(C(=O)Nc2cccc(C(F)(F)F)c2)cc1-c1ccc2nc(NCCN3CCOCC3)ncc2c1
AC50 [1]: 2350 nM (active) | AC50 [2]: 6620 nM (active) | AC50 [3]: 6620 nM (active) | AC50 [4]: 4690 nM (active) | AC50 [5]: 3720 nM (active) | AC50 [6]: 2090 nM (active) | AC50 [7]: 2950 nM (active)

c1ccc(-c2nn3c(c2-c2ccnc4cc(OCCN5CCOCC5)ccc24)CCC3)nc1
outcome [1]: inactive | outcome [2]: inactive | outcome [3]: inactive | outcome [4]: inactive | outcome [5]: inactive | outcome [11]: inactive | outcome [7]: inactive | SSMD [12]: 2.44 | cell count [12]: 6520 | plate-normalised HSF1 focus index [12]: 1.13 (inactive)

CC(/C=C/C(=O)NO)=C\[C@@H](C)C(=O)c1ccc(N(C)C)cc1
AC50 [1]: 332 nM (active) | AC50 [2]: 7430 nM (active) | AC50 [3]: 1480 nM (active) | AC50 [4]: 590 nM (active) | AC50 [5]: 209 nM (active) | AC50 [6]: 372 nM (active) | AC50 [7]: 525 nM (active) | fold change [9, 14]: 0.973 (inactive) and 1 (inactive) | fold change [9, 15]: 1.51 and 0.994 | cell count [9, 16]: 926 and 1160 | cell count [9, 17]: 952 and 1150 | SSMD [12]: -1.78 | cell count [12]: 7010 | plate-normalised HSF1 focus index [12]: 0.921 (inactive) | viability [13, 20]: 111% (inactive) | viability [13, 21]: 91.4% (active) | viability [13, 22]: 77.4% (active) | viability [13, 23]: 83.4% (active) | viability [13, 24]: 117% (inactive) | viability [13, 25]: 102% (inactive) | viability [13, 26]: 82.5% (active) | viability [13, 27]: 83.5% (active) | viability [13, 28]: 107% (inactive) | viability [13, 29]: 105% (inactive) | viability [13, 30]: 75.8% (active) | viability [13, 31]: 89.8% (active) | viability [13, 32]: 115% (inactive) | viability [13, 33]: 109% (inactive) | viability [13, 34]: 81.7% (active) | viability [13, 35]: 76.1% (active) | viability [13, 36]: 42.3% (active) | viability [13, 37]: 17.8% (active) | viability [13, 38]: 50.3% (active) | viability [13, 39]: 51.8% (active) | viability [13, 40]: 8.25% (active) | viability [13, 41]: 6.7% (active) | viability [13, 42]: 13% (active) | viability [13, 43]: 12.1% (active) | viability [13, 44]: 4.57% (active) | viability [13, 45]: 4.64% (active) | viability [13, 46]: 2.76% (active) | viability [13, 47]: 2.28% (active) | viability [13, 48]: 5% (active) | viability [13, 49]: 4.88% (active) | viability [13, 50]: 0.994% (active) | viability [13, 51]: 1.21% (active)

COc1ccc2c3n(c(=NC(=O)c4cccnc4)nc2c1OC)CCN3
AC50 [1]: 1050 nM (active) | AC50 [2]: 13200 nM (active) | AC50 [3]: 8330 nM (active) | AC50 [4]: 1050 nM (active) | AC50 [5]: 742 nM (active) | AC50 [6]: 590 nM (active) | outcome [8]: inactive | SSMD [12]: -0.125 | cell count [12]: 7610 | plate-normalised HSF1 focus index [12]: 0.991 (inactive)

COC(=O)Nc1ccc(-c2nc(N3CCOCC3)c3cnn(C4CCN(C(=O)OC)CC4)c3n2)cc1
AC50 [1]: 1860 nM (active) | AC50 [2]: 66.2 nM (active) | AC50 [3]: 187 nM (active) | AC50 [4]: 1320 nM (active) | AC50 [5]: 2630 nM (active) | AC50 [6]: 417 nM (active) | fold change [9, 14]: 1.03 (inactive) | fold change [9, 15]: 0.692 | cell count [9, 16]: 2420 | cell count [9, 17]: 2340 | SSMD [12]: 1.11 | cell count [12]: 6960 | plate-normalised HSF1 focus index [12]: 1.06 (inactive) | z-score [10, 18]: 4.37 (active) | z-score [10, 19]: 0.522 | viability [13, 20]: 108% (inactive) | viability [13, 21]: 105% (inactive) | viability [13, 22]: 94.1% (active) | viability [13, 23]: 90.5% (active) | viability [13, 24]: 127% (inactive) | viability [13, 25]: 108% (inactive) | viability [13, 26]: 104% (inactive) | viability [13, 27]: 93.1% (active) | viability [13, 28]: 109% (inactive) | viability [13, 29]: 108% (inactive) | viability [13, 30]: 101% (inactive) | viability [13, 31]: 102% (inactive) | viability [13, 32]: 118% (inactive) | viability [13, 33]: 117% (inactive) | viability [13, 34]: 106% (inactive) | viability [13, 35]: 104% (inactive) | viability [13, 36]: 115% (inactive) | viability [13, 37]: 112% (inactive) | viability [13, 38]: 97% (active) | viability [13, 39]: 101% (inactive) | viability [13, 40]: 100% (inactive) | viability [13, 41]: 114% (inactive) | viability [13, 42]: 101% (inactive) | viability [13, 43]: 106% (inactive) | viability [13, 44]: 119% (inactive) | viability [13, 45]: 116% (inactive) | viability [13, 46]: 83.4% (active) | viability [13, 47]: 103% (inactive) | viability [13, 48]: 126% (inactive) | viability [13, 49]: 120% (inactive) | viability [13, 50]: 70.5% (active) | viability [13, 51]: 99.3% (active)
